Source: PubChem BioAssay (NCI)
Compounds without any hit were thinned out: in the full panel of roughly 79,000, 15% have a hit. Active and inactive are the calls of the source. Rule as the data show it: active = growth inhibition above about 70%; inactive = the rest.

Experiments:
[1] = NCI Yeast Anticancer Drug Screen. Data for the rad50 strain (AID 155);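 also: 0% = growth of vehicle-only cultures of the same strain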; settings: S. cerevisiae rad50 strain growth inhibition, active compounds read high
Outline: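 Yeast carrying a defined DNA repair defect were exposed to test compounds, and growth was compared with vehicle-treated controls to give percent inhibition.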

[2] = NCI Yeast Anticancer Drug Screen. Data for the mec2-1 strain (AID 157); settings: S. cerevisiae mec2-1 strain, active compounds read high
Outline: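 Each compound was tested on mec2-1 yeast, a strain altered in DNA damage repair or cell cycle control. Growth inhibition is reported relative to vehicle.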

[3] = NCI Yeast Anticancer Drug Screen. Data for the sgs1 mgt1 strain (AID 161);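 also: 0% = growth of cultures given vehicle only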; settings: S. cerevisiae sgs1 mgt1 strain, active compounds read high
Outline: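 Mutant yeast exposed to compound; growth scored against vehicle-only wells.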

[4] = NCI Yeast Anticancer Drug Screen. Data for the cln2 rad14 strain (AID 165);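 also: 0% = growth equal to vehicle treated cultures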; settings: S. cerevisiae cln2 rad14 strain, active compounds read high
Outline: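 Test compounds were added to cln2 rad14 yeast cultures; inhibition of growth was then determined by comparison with vehicle treatment.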

[5] = NCI Yeast Anticancer Drug Screen. Data for the bub3 strain (AID 167); settings: S. cerevisiae bub3 mutant strain, active compounds read high
Outline: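 Compounds were applied to a genetically altered yeast strain carrying a cell-cycle control defect. Growth inhibition was scored against vehicle-treated controls.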

[6] = NCI Yeast Anticancer Drug Screen. Data for the mlh1 rad18 strain (AID 175); settings: S. cerevisiae mlh1 rad18 strain growth inhibition, active compounds read high
Outline: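 Inhibition values reflect reduced growth of mutant yeast versus vehicle-treated controls following compound exposure; the mutations affect DNA damage repair.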

[7] = at 5.0 µM (retest, dose inferred, filed as 0.5)
[8] = at 50.0 µM (retest, dose inferred, filed as 5.0)

Measured: growth inhibition

C\C=C/C=C/C=C/C(=O)O
active: [5]; at 50.0 µM 95%
inactive: [1]; [7] 5% | [1]; [8] 13% | [1]; at 50.0 µM 66.5% | [2]; [7] 2% | [2]; [8] -4% | [2]; at 50.0 µM 60.1% | [3]; [7] 2% | [3]; [8] 7% | [3]; at 50.0 µM 42.3% | [4]; [7] -2% | [4]; [8] 3% | [4]; at 50.0 µM 40.6% | [5]; [7] 4% | [5]; [8] 0% | [6]; [7] 1% | [6]; [8] 8% | [6]; at 50.0 µM 45%

CC(C)c1ccc2c(c1)CC[C@H]1[C@](C)(C(=O)O)CCC[C@]21C
active: [1]; [8] 96% | [1]; at 50.0 µM 91.6% | [2]; [8] 96% | [2]; at 50.0 µM 93% | [3]; [8] 96% | [3]; at 50.0 µM 91.8% | [4]; [8] 96% | [4]; at 50.0 µM 91.3% | [5]; [8] 95% | [5]; at 50.0 µM 90.8% | [6]; [8] 95% | [6]; at 50.0 µM 91.1%
inactive: [1]; [7] -1% | [2]; [7] 2% | [3]; [7] 10% | [4]; [7] -11% | [5]; [7] -2% | [6]; [7] 9%

COc1cc2c(Cc3ccc(OC)c(OC)c3)[n+](Cc3ccccc3)ccc2cc1NCc1ccccc1
active: [1]; [7] 90% | [1]; [8] 98% | [1]; at 50.0 µM 89% | [2]; [7] 90% | [2]; [8] 99% | [2]; at 50.0 µM 92.2% | [3]; [7] 93% | [3]; [8] 99% | [3]; at 50.0 µM 86% | [4]; [8] 98% | [4]; at 50.0 µM 89.6% | [5]; [7] 92% | [5]; [8] 99% | [5]; at 50.0 µM 81.1% | [6]; [7] 88% | [6]; [8] 99% | [6]; at 50.0 µM 92.7%
inactive: [4]; [7] 65%

CC1OC(OP(=O)(OCc2ccccc2)OCc2ccccc2)C(OC(=O)c2ccccc2)C(OC(=O)c2ccccc2)C1I (configuration not stated)
inactive: [1]; [7] 50% | [2]; [7] 33% | [3]; [7] 37% | [4]; [7] 29% | [5]; [7] 30% | [6]; [7] 55%
active: [1]; [8] 93% | [1]; at 50.0 µM 86.1% | [2]; [8] 95% | [2]; at 50.0 µM 90.6% | [3]; [8] 96% | [3]; at 50.0 µM 90.1% | [4]; [8] 95% | [4]; at 50.0 µM 88.5% | [5]; [8] 77% | [5]; at 50.0 µM 88.9% | [6]; [8] 93% | [6]; at 50.0 µM 85%

CC(=O)OC(C)(C)N=Nc1ccc(Br)cc1
active: [1]; [7] 86% | [1]; [8] 99% | [1]; at 50.0 µM 97.9% | [2]; [8] 99% | [2]; at 50.0 µM 98.1% | [3]; [8] 97% | [3]; at 50.0 µM 98.2% | [4]; [8] 94% | [4]; at 50.0 µM 97.3% | [5]; [7] 78% | [5]; [8] 99% | [5]; at 50.0 µM 97.2% | [6]; [8] 99% | [6]; at 50.0 µM 98.2%
inactive: [2]; [7] 31% | [3]; [7] 60% | [4]; [7] 51% | [6]; [7] 63%

C=C1C(C2(C)C(OC(C)=O)CC(=O)OC(C)(COC(C)=O)C2CC(=O)OC)C(OC=O)C(OC(=O)C(O)C(C)CC)C2(C)C(c3ccoc3)CC(=O)C12O (configuration not stated)
inactive: [1]; [7] -15% | [1]; [8] -28% | [2]; [7] -5% | [2]; [8] -16% | [2]; at 50.0 µM 68.7% | [3]; [7] 4% | [3]; [8] -32% | [3]; at 50.0 µM 57.5% | [4]; [7] -6% | [4]; [8] 0% | [5]; [7] -36% | [5]; [8] -23% | [6]; [7] -2% | [6]; [8] -53%
active: [1]; at 50.0 µM 76.9% | [4]; at 50.0 µM 81.5% | [5]; at 50.0 µM 79.8% | [6]; at 50.0 µM 90%

O=C1c2cccc(O)c2C(=O)c2c(OC3OC(CO)C(O)C(O)C3O)cccc21 (configuration not stated)
active: [1]; at 50.0 µM 76.8% | [3]; at 50.0 µM 78% | [5]; at 50.0 µM 74.8%
inactive: [1]; [7] 6% | [1]; [8] 68% | [2]; [7] 10% | [2]; [8] 48% | [2]; at 50.0 µM 24.5% | [3]; [7] 4% | [3]; [8] 52% | [4]; [7] 16% | [4]; [8] 59% | [4]; at 50.0 µM 34.4% | [5]; [7] 6% | [5]; [8] 60% | [6]; [7] -7% | [6]; [8] 62% | [6]; at 50.0 µM 47.5%

CC(=O)Nc1ccc(-c2ccccc2)cc1[N+](=O)[O-]
inactive: [1]; [7] -3% | [1]; [8] 4% | [1]; at 50.0 µM 14.9% | [2]; [7] -4% | [2]; [8] 0% | [2]; at 50.0 µM 16.6% | [3]; [7] -2% | [3]; [8] 0% | [3]; at 50.0 µM -24.1% | [4]; [7] 0% | [4]; [8] -7% | [4]; at 50.0 µM -113% | [5]; [7] 1% | [5]; [8] 5% | [5]; at 50.0 µM 44.4% | [6]; [7] -2% | [6]; [8] 2% | [6]; at 50.0 µM 41.7%

Nc1c(Cl)nc(C(F)(F)F)nc1NCc1ccccc1
inactive: [1]; [7] 60% | [1]; at 50.0 µM 39.7% | [2]; at 50.0 µM 8.25% | [3]; at 50.0 µM 1.45% | [4]; at 50.0 µM -48.1% | [5]; at 50.0 µM 23.7% | [6]; at 50.0 µM 5.35%
active: [1]; [8] 99% | [2]; [7] 99% | [2]; [8] 99% | [3]; [7] 97% | [3]; [8] 99% | [4]; [7] 99% | [4]; [8] 99% | [5]; [7] 99% | [5]; [8] 99% | [6]; [7] 91% | [6]; [8] 99%
